TDP1 inh: TDP1 (human) enzyme inhibition | Q9NUW8 | recombinant TDP1, AlphaScreen DNA substrate cleavage | Potency, µM (series often up to 130 µM), most hits filed as inhibitors | actives 0.28% (n = 350,000); further: nearly all actives have a fitted effect of over 40% in size
Target sequence (Q9NUW8 whole entry, looked up): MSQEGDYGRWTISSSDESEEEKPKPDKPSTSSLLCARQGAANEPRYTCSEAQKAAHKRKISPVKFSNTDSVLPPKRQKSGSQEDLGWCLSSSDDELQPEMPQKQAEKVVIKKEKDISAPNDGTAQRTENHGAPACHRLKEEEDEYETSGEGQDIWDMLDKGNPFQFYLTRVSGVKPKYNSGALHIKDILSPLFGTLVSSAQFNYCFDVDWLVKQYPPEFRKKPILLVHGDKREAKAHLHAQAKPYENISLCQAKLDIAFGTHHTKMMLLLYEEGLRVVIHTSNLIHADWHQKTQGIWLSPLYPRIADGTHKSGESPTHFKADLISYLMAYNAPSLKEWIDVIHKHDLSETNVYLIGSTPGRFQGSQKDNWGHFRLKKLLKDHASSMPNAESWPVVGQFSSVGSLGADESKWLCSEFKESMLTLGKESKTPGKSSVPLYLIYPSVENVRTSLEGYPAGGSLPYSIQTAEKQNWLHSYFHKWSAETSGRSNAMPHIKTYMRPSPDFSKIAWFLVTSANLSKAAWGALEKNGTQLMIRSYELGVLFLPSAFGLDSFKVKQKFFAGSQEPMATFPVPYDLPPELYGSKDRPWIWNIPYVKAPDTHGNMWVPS
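Recombinant E. coli-expressed Tdp1 (1 nM) preincubated with compound 15 min at RT, then 5'-biotin/3'-phosphotyrosine-FITC DNA substrate (15 nM) added for 5 min. AlphaScreen beads (10 ug/ml) added, 10 min RT; tyrosine-FITC cleavage read as signal loss.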
TDP1 cell CPT: growth inhibition of DT40 Tdp1-/-;hTDP1 cells with camptothecin (screen for TDP1 inhibitors); actives 12% (n = 420,000); Potency, µM (series often up to 46.2 µM), usual class: inhibitors; chicken DT40 Tdp1-/-;hTDP1 cells + 20 nM CPT, ATP luminescence, 48 h; further: nearly all actives have a fitted effect of over 55% in size
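Chicken DT40 Tdp1-/- cells stably complemented with human TDP1 were seeded at 400 cells/well in medium containing 20 nM camptothecin, exposed to pin-transferred compounds, and grown at 37 °C for at least 48 hr. Viability was read as ATP luminescence.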
CtBP-E1A inh: inhibitors of CtBP/E1A interaction; actives 0.49% (n = 340,000); activity change, % (test concentration not listed); AlphaScreen GST-E1A/His-CtBP binding, 1536-well; hits give low values; in the data active means activity change below about -65%; inconclusive means mostly about -30% to -63%
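Steps: dispense buffer (Tris pH 8.0, NaCl 300 mM, TCEP 1 mM, BSA, Tween 20); add 5X protein mix (GST-E1A, His-CtBP, 125 nM each); pin 23 nL compound; 2 h at 37 °C, dark; add 5X beads (50 ug/mL); 1 h; read.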
DT40 TDP1 no CPT: qHTS for Inhibitors of human tyrosyl-DNA phosphodiesterase 1 (TDP1): qHTS in cells in absence of CPT; Potency, µM (series often up to 46.2 µM), most hits filed as inhibitors; AID 686978, 2013; actives 15% (n = 420,000); DT40 Tdp1-/- hTDP1 cells, no CPT, ATP luminescence, 48 h; further: nearly all actives have a fitted effect of over 55% in size
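No-CPT arm: Tdp1-/-;hTDP1 DT40 cells (400/well) plus compounds, incubated ≥48 hr at 37 °C. Readout CellTiter-Glo luminescence.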
IL1B secr inh: inflammasome signaling inhibition, IL-1 beta readout; activity change, % at 57.5 µM; THP-1 LPS/ATP IL-1B secretion, AlphaLISA, 16 h; hits give low values; actives 4.7% (n = 360,000); AID 743279; in the data active means activity change below about -50%; inconclusive means mostly about -30% to -49%
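THP-1 cells pretreated 1 hr with compounds (up to 57.5 uM final), then stimulated with LPS (250 ng/mL final) plus ATP (1.25 mM final); secreted IL-1B measured by AlphaLISA after 16 hr, decreased signal indicating inhibition.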
Six1-Eya2 blk: Six1/Eya2 interaction inhibition. Q15475+O00167. AlphaScreen GST-Six1/His-Eya2 binding, biochemical; hits give low values. activity change, % (no concentration beside the values). actives 0.56% (n = 360,000); in the data active means activity change below about -65%; inconclusive means mostly about -30% to -63%
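Compounds are tested against tagged Six1 and Eya2 proteins bridged by glutathione donor and nickel acceptor beads; after a one-hour incubation at 37 °C without light, AlphaScreen emission is recorded.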
Of the large screens only hits and unclear results are named; the others gave an inactive call. Most compounds without a hit are left out; they make up all but 18% or so of the library. Unless noted, the call rests on the fitted dose curve; in most records, active means well fitted curve in the direction sought with a large enough effect; inconclusive means small, poorly fitted or top-dose-only effect, or another doubt; inactive means no such curve, though single readings can be large; an effect the other way counts as inactive or inconclusive.

CNC(=O)C(=O)NCCN1CCN(C(=O)c2ccc([N+](=O)[O-])cc2)CC1	none
COc1ccc(-c2nsc(SCC(=O)Nc3ccc4c(c3)OCO4)n2)cc1	TDP1 cell CPT inconclusive, DT40 TDP1 no CPT inconclusive
CS/C(=N\S(=O)(=O)c1ccc(F)cc1)c1ccccc1	TDP1 cell CPT inconclusive, DT40 TDP1 no CPT inconclusive (no result: CtBP-E1A inh, IL1B secr inh, Six1-Eya2 blk)
CC(C)(C)C1CCC(C(=O)Nc2ccccc2)CC1 (configuration not stated)	TDP1 cell CPT inconclusive, DT40 TDP1 no CPT inconclusive
CC(C)S(=O)(=O)N1CCCC(c2cc(C(=O)NCc3cccnc3)no2)C1 (configuration not stated)	none (no result: TDP1 inh)
COc1cccc2c1Oc1cc([N+](=O)[O-])cc(N(C)C(C)=O)c1C=C2	TDP1 cell CPT inconclusive, DT40 TDP1 no CPT 20.6µM (no result: TDP1 inh)
CCOCCCNC(=O)CS(=O)(=O)Cc1nc(-c2cccc(OC)c2)oc1C	none
Cc1csc(N(C(=O)c2cccc(S(=O)(=O)N(C)C)c2)c2ccccc2)n1	TDP1 cell CPT 15µM, DT40 TDP1 no CPT inconclusive
N#CC1(Nc2ccc(-c3ccc(NC4(C#N)CCCC4)cc3)cc2)CCCC1	none (no result: TDP1 inh)
C[C@@H]1CN([C@@H](C)CO)C(=O)Cc2cc(NC(=O)Nc3cccc4ccccc34)ccc2O[C@@H]1CN(C)Cc1ccc(C(F)(F)F)cc1	TDP1 cell CPT inconclusive, DT40 TDP1 no CPT 16.4µM (no result: IL1B secr inh)
CC(C)COC(=O)CCn1[nH]c(=O)c2ccccc2c1=O	none
CC(=O)C[C@@H](c1ccccc1)c1c(O)c2ccccc2oc1=O	none (no result: TDP1 cell CPT, CtBP-E1A inh, DT40 TDP1 no CPT, IL1B secr inh, Six1-Eya2 blk)
Cc1c(C(=O)OCCOC(C)C)[nH]c2c1C(=O)CC(c1ccco1)C2 (configuration not stated)	TDP1 cell CPT 0.023µM, DT40 TDP1 no CPT 0.0052µM
COC(=O)[C@]12CCCCC=C1N(Cc1ccc(Cl)cc1Cl)C(=O)[C@H](CC(=O)NCC1CCCCC1)C2	TDP1 cell CPT inconclusive, DT40 TDP1 no CPT 18.4µM (no result: TDP1 inh)
CCN(CCCNC(=O)CCCn1c(=O)[nH]c2ccccc2c1=O)c1cccc(C)c1	TDP1 cell CPT inconclusive, DT40 TDP1 no CPT 21µM, IL1B secr inh inconclusive
CC1(C)Cc2c(sc3c2C(=O)N(c2ccccc2)C2=NCCN23)CS1	none
CCN(C(=O)CSc1nc(-c2ccccc2)no1)c1cccc(C)c1	TDP1 cell CPT 1.6µM, DT40 TDP1 no CPT 1.5µM (no result: CtBP-E1A inh, IL1B secr inh, Six1-Eya2 blk)
COc1ccc(N(CC(=O)NCCSC2CCCCC2)S(=O)(=O)c2ccc(C)cc2)cc1	DT40 TDP1 no CPT 23µM
Cc1cc(O)c(N)c(C)c1Cl	TDP1 cell CPT inconclusive, DT40 TDP1 no CPT inconclusive (no result: CtBP-E1A inh)
COc1ccccc1NC(=S)NC(=O)/C=C/c1cccs1	DT40 TDP1 no CPT inconclusive
CC(C)CCNC(=O)COC(=O)/C=C/c1ccc2ccccc2n1	TDP1 cell CPT inconclusive, DT40 TDP1 no CPT inconclusive, IL1B secr inh -59
COc1ccc(C(c2nnnn2C2CCCC2)N2CCC(C)CC2)c(OC)c1 (configuration not stated)	TDP1 cell CPT 18.4µM, DT40 TDP1 no CPT 20.6µM
CC1CCN(C(=O)C2CCCN(S(=O)(=O)c3ccc4c(c3)CC(C)N4C(=O)C3CC3)C2)CC1 (configuration not stated)	TDP1 cell CPT inconclusive, DT40 TDP1 no CPT inconclusive (no result: TDP1 inh)
COc1ccc(N(CC(=O)N2CCN(c3ccccc3)CC2)S(=O)(=O)c2ccccc2)cc1	TDP1 cell CPT 16µM, DT40 TDP1 no CPT 18µM (no result: TDP1 inh)
O=C(c1cc(-c2cccnc2)nc2ccc(Cl)cc12)N1CCN(S(=O)(=O)c2cccs2)CC1	TDP1 cell CPT inconclusive, DT40 TDP1 no CPT 16.4µM
COCCn1c(SCC(=O)c2ccc(Cl)cc2)nnc1C(C)C	TDP1 cell CPT inconclusive, DT40 TDP1 no CPT 21µM
Nc1ncnc2c1ncn2[C@@H]1O[C@H](CNC(=O)[C@H]2CCC(=O)N2)[C@@H](O)[C@H]1O	none
COc1cccc(-c2cc(C(=O)Nc3cccnc3)c3ccccc3n2)c1	TDP1 cell CPT inconclusive, DT40 TDP1 no CPT inconclusive
C=CCn1c(COc2cccc(C)c2C)nnc1SCC(=O)N1CCN(c2ccccc2)CC1	TDP1 cell CPT inconclusive, DT40 TDP1 no CPT inconclusive, IL1B secr inh -54.9
O=C(c1cccc(Cl)c1)N1CCN(Cc2ccccc2F)CC1	DT40 TDP1 no CPT inconclusive
N#Cc1ccsc1NC(=O)c1ccc2ncsc2c1	TDP1 cell CPT inconclusive, DT40 TDP1 no CPT inconclusive (no result: TDP1 inh)
N#CC1(c2ccccc2)CCC(NCCc2ccccc2)CC1 (configuration not stated)	TDP1 cell CPT inconclusive, DT40 TDP1 no CPT 18.4µM, IL1B secr inh inconclusive (no result: TDP1 inh, CtBP-E1A inh)
COc1ccccc1Nc1nc(-c2cccc([N+](=O)[O-])c2)nc2ccccc12	TDP1 cell CPT 23µM, DT40 TDP1 no CPT 18µM
COc1ccc(C(=O)NCCn2ccc3ccccc32)cc1	TDP1 cell CPT inconclusive, DT40 TDP1 no CPT inconclusive
CC(CNC(=O)c1csc2c1CCCCC2)c1ccccc1 (configuration not stated)	TDP1 cell CPT 21µM, DT40 TDP1 no CPT 16µM (no result: CtBP-E1A inh, IL1B secr inh, Six1-Eya2 blk)
COC(=O)/C=C/c1ccc2c(c1)S(=O)(=O)N(c1cccc(OC)c1)[C@H]2CC(=O)OC	TDP1 cell CPT inconclusive, DT40 TDP1 no CPT inconclusive (no result: TDP1 inh)
CCn1cc(C(=O)NCCc2ccc(OC)cc2)c(=O)c2ccc(C)nc21	TDP1 cell CPT inconclusive, DT40 TDP1 no CPT 23µM
Cc1ccc(S(=O)(=O)N/N=C/c2cccc(OC3CSC3)c2)cc1	TDP1 cell CPT inconclusive, DT40 TDP1 no CPT inconclusive
COc1ccc(S(=O)(=O)N(CC(=O)NCCSc2ccccc2)c2ccc(C)cc2)cc1	TDP1 cell CPT 18µM, DT40 TDP1 no CPT 13µM (no result: TDP1 inh, CtBP-E1A inh, IL1B secr inh, Six1-Eya2 blk)
Cc1ccc(NCc2nc3ccccc3n2C)c(C)c1	TDP1 cell CPT inconclusive, DT40 TDP1 no CPT inconclusive (no result: TDP1 inh)
CCCC[C@@H]1CNC(=S)N1CCc1cccc2ccccc12	TDP1 cell CPT inconclusive, DT40 TDP1 no CPT 18.4µM
O=C(CSc1nc2ccccc2c(=O)n1-c1ccccc1)NC(=O)CN1CCCC1=O	TDP1 inh 22µM
Clc1nc(Nc2ccc(N3CCOCC3)cc2)c2ccccc2n1	TDP1 cell CPT inconclusive, DT40 TDP1 no CPT inconclusive, IL1B secr inh -64
O=C(Nc1ccccc1)Nc1ccccc1C(=O)NCC1CC1	none (no result: CtBP-E1A inh)
COc1cc(SC)ccc1C(=O)Nc1c(C)cccc1C	TDP1 cell CPT inconclusive, DT40 TDP1 no CPT 13µM
CC(C)c1ccc(NC(=S)NN2CCOCC2)cc1	none
CCN(CC)S(=O)(=O)c1ccc(N2CCCCC2)c(C(=O)Nc2ccccc2N2CCOCC2)c1	TDP1 cell CPT 10µM, DT40 TDP1 no CPT 9.2µM
O=C(Nc1ccncc1)c1cccc(S(=O)(=O)N2CCN(c3ccc(F)cc3)CC2)c1	TDP1 cell CPT 21µM, DT40 TDP1 no CPT 21µM, IL1B secr inh inconclusive
